Measured values taken from PubChem BioAssay.
“And” between values parts separate entries of the source, which are not always exact repeats. Identical values can stand only once. Records with an inconclusive call do not appear. The source made the active and inactive calls.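 Rule for the calls, unless noted: active = normalized viability below 100% at a tested concentration; inactive = the rest.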

Experiments:
[1] = viability loss in pontine glioma line – cell-based, SU-DIPG-XXV, MIPE5.0, CellTiter-Glo, qHTS, dose response (AID 1347065; cut-off not given, nearly all actives have AC50 up to about 26 µM;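 note: cells exposed to compound for 48 hours before ATP readout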); conditions: CellTiter-Glo ATP luminescence
[2] = SU-DIPG-VI glioma cell viability, MIPE4.0 library, CellTiter-Glo luminescence, qHTS (AID 1347066; cut-off not given, nearly all actives have AC50 up to about 30 µM;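 note: cells exposed to compound for 48 hours before readout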); conditions: CellTiter-Glo ATP luminescence
[3] = JHH-DIPG-1 glioma cell viability, MIPE5.0 library, CellTiter-Glo luminescence, qHTS (AID 1347067; cut-off not given, nearly all actives have AC50 up to about 26 µM;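 note: cells exposed to compound for 48 hours before readout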); conditions: JHH-DIPG-1 glioma viability, CellTiter-Glo ATP luminescence
[4] = SU-DIPG-XXV glioma cell viability, MIPE5.0 library, qHTS (AID 1347068; cut-off not given, nearly all actives have IC50 up to about 30 µM)
[5] = sensitizers of A549 cells to miR-34 induction, primary screen, imaging, A549 dox-inducible miR-34, nuclei and caspase counts (AID 1347080;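 active = compounds whose cell count with miR-34 switched on is under 0.7 times the count with it off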); conditions: A549 miR-34 inducible, Hoechst nuclei count, 48 h
[6] = phospholipid biosynthesis inhibitors in animal cells, primary screen, cell-based, LOPAC library, screen 4 (AID 1347384; call rule not given here); conditions: phospholipid biosynthesis inhibition screen, at 10 µM
[7] = survival rescue of mitochondrial mutant cells in low glucose, primary screen, MELAS cybrids, Rieske KO mouse fibroblasts, CellTiter-Glo (AID 1508586;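 active = mean z-score across replicates of 1.96 or higher in either the MELAS or the Rieske mutant cell line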;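 note: z relative to plate mean and SD of compound and empty wells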)
[8] = ovarian cancer cell viability with rucaparib, profiling panel, oncology-focused library, rucaparib conditional (AID 1508598); conditions: patient-derived ovarian cancer cells, CellTiter-Glo viability, 144 h, stronger effect = lower value
[9] = target: NAD(+) hydrolase SARM1 (Homo sapiens) (UniProt Q6SZW1); experiment: SARM1 TIR NADase inhibitors, cell lysate, NAD-Glo luminescence (AID 1508614;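 active = compound whose remaining NAD level is above about 45 nM, limit read from the data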;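 note: higher remaining NAD means stronger inhibition of SARM1 NADase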); conditions: SAM-TIR HEK293T lysate NADase, at 1 µM, stronger effect = higher value
[10] = target: Mitogen-activated protein kinase 7 (Homo sapiens) (UniProt Q13164); experiment: ERK5 transactivation activators in reporter cells, primary screen, cell-based, HTS (AID 1508626;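 active = luciferase signal above three times the same-plate solvent-only control wells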;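 note: luciferase driven by Gal4-ERK5 fusion binding five Gal4 sites before minimal TATA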); conditions: HeLa Gal4-ERK5 transactivation, 18 h, at 5 µM, stronger effect = higher value
[11] = viability rescue of complex I mutant cybrids, primary screen, cell-based, galactose medium, ATP luminescence (AID 1645843;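 active = z-score of at least 1.8 in each of two replicates, scored against plate mean and spread of sample wells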;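 note: positive z means more ATP and so rescue of galactose-driven cybrid death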); conditions: complex I mutant cybrid cells, 72 h, stronger effect = higher value
[12] = LFS_MB_P medulloblastoma growth inhibition, cell-based, chromothripsis tumors, cisplatin or BGB combos (AID 1671449; in the data active = inhibition above about 80%;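 note: cells exposed for 96 hours; 0% = vehicle DMSO and 100% = killing by high DMSO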); conditions: LFS_MB_P medulloblastoma cells
[13] = HDN33 neuroblastoma growth inhibition, cell-based, chromothripsis tumors, cisplatin or BGB combos (AID 1671450; in the data active = inhibition above about 80%;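 note: cells exposed to compound for four days; 0% = vehicle DMSO and 100% = cell killing by high DMSO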); conditions: HDN33 neuroblastoma cells, stronger effect = higher value
[14] = ICB984 medulloblastoma cell growth inhibition, synergistic combos for chromothripsis tumors, cisplatin or BGB combos (AID 1671451; call rule not given here;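 note: cells exposed for 96 hours before readout; 0% = vehicle DMSO and 100% = killing by high DMSO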); conditions: ICB984 medulloblastoma cells, drug combinations, stronger effect = higher value
[15] = LFS_MB_1R medulloblastoma cell growth inhibition, synergistic combos for chromothripsis tumors, cisplatin or BGB combos (AID 1671452; in the data active = inhibition above about 80%;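 note: cells exposed for 96 hours before readout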); conditions: LFS_MB_1R medulloblastoma cells, stronger effect = higher value
[16] = HTB85 osteosarcoma cell growth inhibition, synergistic combos for chromothripsis tumors, BGB or cisplatin IC20 combos (AID 1671453; in the data active = inhibition above about 80%;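 note: cells exposed for 96 hours before readout; 0% = vehicle DMSO and 100% = high DMSO killing control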); conditions: HTB85 osteosarcoma cells, drug combinations, stronger effect = higher value
[17] = CRL2098 osteosarcoma cell growth inhibition, synergistic combos for chromothripsis tumors, BGB or cisplatin IC20 combos (AID 1671454; in the data active = inhibition above about 80%;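 note: cells exposed for 96 h before readout; 0% = vehicle DMSO and 100% = killing by high DMSO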); conditions: CRL2098 osteosarcoma cells, drug combinations, stronger effect = higher value
[18] = HD-MB03 medulloblastoma cell growth inhibition, synergistic combos for chromothripsis tumors, BGB or cisplatin IC20 combos (AID 1671455; in the data active = inhibition above about 83%;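 note: 0% = vehicle DMSO and 100% = high DMSO as cytotoxic control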); conditions: HD-MB03 medulloblastoma cells, stronger effect = higher value
[19] = measured here: combination with BGB IC40, at 0.05 µM

Sequence of NAD(+) hydrolase SARM1 (Homo sapiens) (Q6SZW1 whole entry, looked up, the tested form may be a part): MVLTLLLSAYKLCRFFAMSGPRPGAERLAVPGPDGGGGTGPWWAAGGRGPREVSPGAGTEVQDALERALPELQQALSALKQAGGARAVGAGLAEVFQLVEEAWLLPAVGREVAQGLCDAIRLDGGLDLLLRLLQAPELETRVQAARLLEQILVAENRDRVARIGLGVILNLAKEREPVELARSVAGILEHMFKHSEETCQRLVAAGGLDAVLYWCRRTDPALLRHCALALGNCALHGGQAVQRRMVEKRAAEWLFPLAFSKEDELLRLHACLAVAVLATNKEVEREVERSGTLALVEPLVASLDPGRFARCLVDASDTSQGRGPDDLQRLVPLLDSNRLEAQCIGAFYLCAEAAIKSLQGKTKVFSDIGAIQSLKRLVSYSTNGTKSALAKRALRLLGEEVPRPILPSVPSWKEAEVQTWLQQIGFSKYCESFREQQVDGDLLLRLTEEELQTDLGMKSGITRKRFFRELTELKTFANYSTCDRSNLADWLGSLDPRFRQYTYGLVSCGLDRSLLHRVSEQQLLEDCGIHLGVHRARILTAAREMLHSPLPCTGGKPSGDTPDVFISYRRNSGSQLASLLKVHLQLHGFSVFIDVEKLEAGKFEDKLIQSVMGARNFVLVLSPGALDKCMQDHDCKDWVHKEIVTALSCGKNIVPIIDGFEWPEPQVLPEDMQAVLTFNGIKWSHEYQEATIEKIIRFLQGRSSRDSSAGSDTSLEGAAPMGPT
Sequence of Mitogen-activated protein kinase 7 (Homo sapiens) (Q13164 whole entry, looked up, the tested form may be a part): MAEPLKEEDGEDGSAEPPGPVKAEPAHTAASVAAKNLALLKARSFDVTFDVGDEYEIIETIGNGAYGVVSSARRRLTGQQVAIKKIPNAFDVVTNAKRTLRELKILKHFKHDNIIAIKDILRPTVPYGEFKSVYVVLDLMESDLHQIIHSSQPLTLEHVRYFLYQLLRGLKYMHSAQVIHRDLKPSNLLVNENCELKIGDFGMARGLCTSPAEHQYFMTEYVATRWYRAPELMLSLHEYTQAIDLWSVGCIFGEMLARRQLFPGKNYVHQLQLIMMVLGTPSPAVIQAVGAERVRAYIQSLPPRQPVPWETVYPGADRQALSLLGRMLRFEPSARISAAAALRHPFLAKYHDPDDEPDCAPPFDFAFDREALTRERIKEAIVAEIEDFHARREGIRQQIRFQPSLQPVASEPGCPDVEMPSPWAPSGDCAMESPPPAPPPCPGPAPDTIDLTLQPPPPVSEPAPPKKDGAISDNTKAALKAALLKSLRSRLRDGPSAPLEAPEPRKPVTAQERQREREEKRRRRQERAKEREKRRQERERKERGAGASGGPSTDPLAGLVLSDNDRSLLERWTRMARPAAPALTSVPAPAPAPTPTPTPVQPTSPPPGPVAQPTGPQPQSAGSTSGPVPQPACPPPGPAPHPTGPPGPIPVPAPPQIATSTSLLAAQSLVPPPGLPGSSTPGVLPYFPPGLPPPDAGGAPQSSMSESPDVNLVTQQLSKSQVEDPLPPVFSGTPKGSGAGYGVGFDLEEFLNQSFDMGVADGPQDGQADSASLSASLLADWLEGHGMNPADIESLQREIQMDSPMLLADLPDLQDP

Compound: NC(=O)NO
- outcome [1]: inactive
- outcome [2]: inactive
- outcome [3]: inactive
- outcome [4]: inactive
- fold change ([5]; stronger effect = lower value, cell number ratio, induced over uninduced): 0.975 (inactive) and 0.894 (inactive) and 0.861 (inactive)
- fold change ([5]; measured here: relative caspase fold change +Dox/-Dox): 1.12 and 0.968 and 1.05
- cell count ([5]; measured here: total cells with miR-34 induction, stronger effect = lower value): 10300 and 8660 and 7880
- cell count ([5]; measured here: total cells without miR-34 induction): 10600 and 9680 and 9160
- outcome [6]: inactive
- z-score ([7]; MELAS cybrid survival, CellTiter-Glo 48 h, stronger effect = higher value): -0.326 (inactive)
- z-score ([7]; Rieske KO mouse fibroblast survival, CellTiter-Glo 72 h): 0.485
- viability ([8]; at 0.000305 µM, OCI-C5x cells, with rucaparib 10 µM, 100% = cells with rucaparib alone): 105% (inactive)
- viability ([8]; at 0.000305 µM, OCI-C5x cells, without rucaparib): 113% (inactive)
- viability ([8]; at 0.000305 µM, OCI-P5x cells, with rucaparib 20 µM, 100% = cells with rucaparib alone): 95.9% (active)
- viability ([8]; at 0.000305 µM, OCI-P5x cells, without rucaparib): 97.6% (active)
- viability ([8]; at 0.00122 µM, OCI-C5x cells, with rucaparib 10 µM, 100% = cells with rucaparib alone): 111% (inactive)
- viability ([8]; at 0.00122 µM, OCI-C5x cells, without rucaparib): 112% (inactive)
- viability ([8]; at 0.00122 µM, OCI-P5x cells, with rucaparib 20 µM, 100% = cells with rucaparib alone): 98.6% (active)
- viability ([8]; at 0.00122 µM, OCI-P5x cells, without rucaparib): 102% (inactive)
- viability ([8]; at 0.00488 µM, OCI-C5x cells, with rucaparib 10 µM, 100% = cells with rucaparib alone): 105% (inactive)
- viability ([8]; at 0.00488 µM, OCI-C5x cells, without rucaparib): 104% (inactive)
- viability ([8]; at 0.00488 µM, OCI-P5x cells, with rucaparib 20 µM, 100% = cells with rucaparib alone): 101% (inactive)
- viability ([8]; at 0.00488 µM, OCI-P5x cells, without rucaparib): 109% (inactive)
- viability ([8]; at 0.0195 µM, OCI-C5x cells, with rucaparib 10 µM, 100% = cells with rucaparib alone): 104% (inactive)
- viability ([8]; at 0.0195 µM, OCI-C5x cells, without rucaparib): 115% (inactive)
- viability ([8]; at 0.0195 µM, OCI-P5x cells, with rucaparib 20 µM, 100% = cells with rucaparib alone): 106% (inactive)
- viability ([8]; at 0.0195 µM, OCI-P5x cells, without rucaparib): 109% (inactive)
- viability ([8]; at 0.0781 µM, OCI-C5x cells, with rucaparib 10 µM, 100% = cells with rucaparib alone): 116% (inactive)
- viability ([8]; at 0.0781 µM, OCI-C5x cells, without rucaparib): 106% (inactive)
- viability ([8]; at 0.0781 µM, OCI-P5x cells, with rucaparib 20 µM, 100% = cells with rucaparib alone): 106% (inactive)
- viability ([8]; at 0.0781 µM, OCI-P5x cells, without rucaparib): 116% (inactive)
- viability ([8]; at 0.313 µM, OCI-C5x cells, with rucaparib 10 µM, 100% = cells with rucaparib alone): 109% (inactive)
- viability ([8]; at 0.313 µM, OCI-C5x cells, without rucaparib): 114% (inactive)
- viability ([8]; at 0.313 µM, OCI-P5x cells, with rucaparib 20 µM, 100% = cells with rucaparib alone): 103% (inactive)
- viability ([8]; at 0.313 µM, OCI-P5x cells, without rucaparib): 110% (inactive)
- viability ([8]; at 1.25 µM, OCI-C5x cells, with rucaparib 10 µM, 100% = cells with rucaparib alone): 102% (inactive)
- viability ([8]; at 1.25 µM, OCI-C5x cells, without rucaparib): 116% (inactive)
- viability ([8]; at 1.25 µM, OCI-P5x cells, with rucaparib 20 µM, 100% = cells with rucaparib alone): 96.8% (active)
- viability ([8]; at 1.25 µM, OCI-P5x cells, without rucaparib): 110% (inactive)
- viability ([8]; at 5 µM, OCI-C5x cells, with rucaparib 10 µM, 100% = cells with rucaparib alone): 105% (inactive)
- viability ([8]; at 5 µM, OCI-C5x cells, without rucaparib): 114% (inactive)
- viability ([8]; at 5 µM, OCI-P5x cells, with rucaparib 20 µM, 100% = cells with rucaparib alone): 109% (inactive)
- viability ([8]; at 5 µM, OCI-P5x cells, without rucaparib): 111% (inactive)
- remaining NAD [9]: 10 nM (inactive)
- luciferase signal [10]: 44 AU (inactive)
- z-score [11]: 0.03 (inactive)
- inhibition ([12]; at 0.5 µM, stronger effect = higher value): -32.5% (inactive)
- inhibition ([12]; measured here: combination with BGB IC20, at 0.005 µM): -13.7%
- inhibition ([12]; measured here: combination with BGB IC40, at 0.005 µM): 33.3%
- inhibition [12, 19]: -4.05%
- inhibition ([12]; measured here: combination with cisplatin, at 0.5 µM, stronger effect = higher value): -74.7%
- inhibition ([12]; measured here: combination with cisplatin, at 5 µM, stronger effect = higher value): 7.33%
- inhibition ([13]; BGB combo, at 5 µM): 4.14%
- inhibition ([13]; at 0.5 µM): -0.11% (inactive)
- inhibition ([13]; cisplatin combo, at 5 µM): 7.9%
- inhibition ([13]; measured here: with BGB IC20 combination, at 0.5 µM): 1.89%
- inhibition ([13]; measured here: with cisplatin IC20 combination, at 0.5 µM): -0.484%
- inhibition ([13]; single agent, at 5 µM): 3.76%
- inhibition ([14]; BGB IC20 combo, at 0.005 µM): -9.77%
- inhibition ([14]; BGB IC40 combo, at 0.005 µM): -3.4%
- inhibition ([14]; BGB IC40 combo, at 0.05 µM): -15.1%
- inhibition ([14]; at 0.5 µM): -0.36% (inactive)
- inhibition ([14]; cisplatin combo, at 0.05 µM): -15.1%
- inhibition ([14]; cisplatin combo, at 0.5 µM): -15.2%
- inhibition ([14]; cisplatin combo, at 5 µM): -5.34%
- inhibition ([14]; measured here: 5 uM single agent, at 5 µM): -13.7%
- inhibition ([15]; at 0.5 µM): -11.7% (inactive)
- inhibition [15, 19]: -14.3%
- inhibition ([15]; measured here: combination with cisplatin, at 0.5 µM): 23.3%
- inhibition ([15]; measured here: combination with cisplatin, at 5 µM): 27.3%
- inhibition ([16]; at 0.5 µM): 4.31% (inactive)
- inhibition ([16]; measured here: with BGB IC20, at 0.5 µM): -11.6%
- inhibition ([16]; measured here: with BGB IC20, at 5 µM): 7.32%
- inhibition ([16]; measured here: with cisplatin IC20, at 0.5 µM): -0.499%
- inhibition ([16]; measured here: with cisplatin IC20, at 5 µM): 13.2%
- inhibition ([16]; single agent, at 5 µM): 18.4%
- inhibition ([17]; at 0.5 µM): -5.49% (inactive)
- inhibition ([17]; measured here: combination with BGB at IC20, at 0.5 µM): -9.56%
- inhibition ([17]; measured here: combination with cisplatin at IC20, at 0.5 µM): 4.43%
- inhibition ([18]; at 0.5 µM): -4.93% (inactive)
- inhibition ([18]; measured here: combo with BGB at IC20, at 0.5 µM): -2.45%
- inhibition ([18]; measured here: combo with cisplatin at IC20, at 0.5 µM): -8.29%
